Reference: PubChem BioAssay (NCATS)
Several values for one entry are separate records, joined by “and”; a condition that tells them apart may be missing. Equal entries are not always repeated. Inconclusive results are not listed. A number with no mark means an inactive call. Activity calls are given as the source filed them. Unless noted, the call rests on the fitted dose curve; in most records, active means well fitted inhibition curve with a large enough effect; inconclusive means small, poorly fitted or top-dose-only effect; inactive means flat fitted curve, though single readings scatter.

Target: Thyroid hormone receptor beta (Homo sapiens) (UniProt P10828)
Sequence (P10828 whole entry, looked up): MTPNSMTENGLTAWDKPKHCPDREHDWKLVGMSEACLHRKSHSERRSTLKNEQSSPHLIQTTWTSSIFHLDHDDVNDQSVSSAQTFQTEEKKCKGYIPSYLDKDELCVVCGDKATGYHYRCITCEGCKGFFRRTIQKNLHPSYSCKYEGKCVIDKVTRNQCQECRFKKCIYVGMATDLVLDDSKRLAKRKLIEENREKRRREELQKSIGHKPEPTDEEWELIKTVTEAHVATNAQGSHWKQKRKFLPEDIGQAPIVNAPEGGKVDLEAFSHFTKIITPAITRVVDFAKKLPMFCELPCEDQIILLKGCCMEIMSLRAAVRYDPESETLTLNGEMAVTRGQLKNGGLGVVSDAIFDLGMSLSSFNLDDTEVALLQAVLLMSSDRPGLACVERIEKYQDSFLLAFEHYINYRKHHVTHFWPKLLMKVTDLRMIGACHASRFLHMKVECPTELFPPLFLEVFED
Assay: qHTS assay for small molecule antagonists of thyroid hormone receptor beta signaling (AID 588547; active means well fitted inhibition curve with a large enough effect in the signal ratio, with a control signal flat, not every such curve was filed as active; the % refers to the signal ratio;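 further: cells stimulated with 0.4 nM T3 agonist during compound exposure; on the % scale 0 is the no-effect control and ±100 the full control effect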)
Conditions: TR-UAS-bla HEK293, beta-lactamase ratio, antagonist mode, 18 h
Method in brief: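 Inhibition of T3-driven (0.4nM final) beta-lactamase reporter activity was measured over 0.59 nM to 92 uM compound after 18 h at 37 C. The cells were GripTite HEK293 TR-UAS-bla in charcoal/dextran-stripped serum, with CCF4 ratio read-out and IC50 from Hill fits.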

| SMILES | activity change % (negative = inhibition) |
| --- | --- |
| CC12CCC(CC1=O)C2(C)C (centres undefined) | 8% and 6.78% |
| O=C(/C=C/c1ccc(O)c(O)c1)O[C@@H](C(=O)O)[C@@H](OC(=O)/C=C/c1ccc(O)c(O)c1)C(=O)O | -11.2% |
| CCCCCCCCOC(=O)c1cc(O)c(O)c(O)c1 | -6.19% |
| O=C(O)CCCCCCCCC(=O)O | 3.38% |
| C[Si](C)(C)O[Si](C)(C)O[Si](C)(C)C | -8.82% |

Target: Luciferin 4-monooxygenase (Photinus pyralis) (UniProt P08659)
Sequence (P08659 whole entry, looked up): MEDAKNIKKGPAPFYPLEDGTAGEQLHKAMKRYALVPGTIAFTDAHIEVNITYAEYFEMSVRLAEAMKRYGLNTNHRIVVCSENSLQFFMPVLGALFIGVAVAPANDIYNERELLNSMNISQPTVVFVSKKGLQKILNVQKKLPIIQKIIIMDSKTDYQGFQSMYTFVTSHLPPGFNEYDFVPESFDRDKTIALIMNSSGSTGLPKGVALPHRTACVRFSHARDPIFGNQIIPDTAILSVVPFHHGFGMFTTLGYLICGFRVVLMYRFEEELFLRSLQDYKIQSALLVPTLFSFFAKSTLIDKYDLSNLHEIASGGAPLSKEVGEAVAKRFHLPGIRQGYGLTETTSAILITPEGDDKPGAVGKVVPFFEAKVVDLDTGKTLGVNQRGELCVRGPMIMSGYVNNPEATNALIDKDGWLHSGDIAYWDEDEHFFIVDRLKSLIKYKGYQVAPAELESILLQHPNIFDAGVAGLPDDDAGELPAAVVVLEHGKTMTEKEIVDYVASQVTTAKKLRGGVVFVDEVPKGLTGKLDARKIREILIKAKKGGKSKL
Assay: Biochemical firefly luciferase enzyme assay for NPC (AID 624030); further: nearly all actives have a fitted effect of over 70% in size; further: potency means the concentration at half of the fitted maximal effect
Conditions: purified P. pyralis luciferase, luminescence, 5 min; series mostly up to 58.6 µM
Method in brief: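 Direct inhibition of firefly luciferase enzyme (10 nM final, 50 mM Tris Acetate) assessed by luminescence within 5 minutes. Percent activity scaled between DMSO and PTC124 positive control, with concentration-effect curves classified by fit quality and response.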

| SMILES | Potency |
| --- | --- |
| O=C(O)c1cc(O)c2c(c1)[C@H]([C@H]1c3cc(C(=O)O)cc(O)c3C(=O)c3c(O[C@@H]4OC(CO)C(O)C(O)C4O)cccc31)c1cccc(O[C@@H]3OC(CO)C(O)C(O)C3O)c1C2=O (some centres undefined) | 16.1 µM (active) |
| CC(C)CN(C[C@@H](OP(=O)(O)O)[C@H](Cc1ccccc1)NC(=O)O[C@@H]1CCOC1)S(=O)(=O)c1ccc(N)cc1 | inactive |
| CCC(C)n1ncn(-c2ccc(N3CCN(c4ccc(OCC5COC(Cn6cncn6)(c6ccc(Cl)cc6Cl)O5)cc4)CC3)cc2)c1=O (centres undefined) | inactive |
| CC(C)CN(C[C@@H](O)[C@H](Cc1ccccc1)NC(=O)O[C@H]1CCOC1)S(=O)(=O)c1ccc(N)cc1 | inactive |
